Experimental data from the supplement of paper PMC4022240.
± gives the standard deviation.

How the values were obtained:
Experiment in all cases: peptide microarray binding signal (635 nm), min-max normalized on array (fraction of array maximum); higher = stronger binding
Conditions in all cases: peptide region: H3 30-42
[1] = biological target: T1, HaloTag-ATRX ADD domain (163-292)
T1 chain: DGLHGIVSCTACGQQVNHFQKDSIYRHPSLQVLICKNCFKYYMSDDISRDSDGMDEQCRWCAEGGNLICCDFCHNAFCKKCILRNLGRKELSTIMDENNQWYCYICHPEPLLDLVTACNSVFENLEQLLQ
How it was run: (§1)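 For each library, binding signal was taken as the triplicate-spot mean intensity and then min-max scaled. Spots of histone 13-mer peptide–cellulose conjugates on nitrocellulose, printed in triplicate with a Cy3 tracer, were probed for 1 h at 4°C with either biotin-labelled HaloTag reader fusions (10 nM to 1 μM) and streptavidin-Alexa Fluor 647 or rabbit histone antibodies (1:10,000 to 1:2,000) and anti-rabbit Alexa 647. Readout at 635 nm came from an Axon GenePix 4000B.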

[2] = biological target: HaloTag-ING2 PHD (mouse Ing2 200-280)
How it was run: as §1

[3] = biological target: anti-H3K4me3 antibody ab8580
How it was run: as §1

[4] = biological target: anti-H3K9me3 antibody ab8898
How it was run: as §1

[5] = peptide modifications: H3K36me3 H3K37me2, binder concentration: 1:2,000 dilution
[6] = peptide modifications: H3K36me3 H3K37me2, binder concentration: 1:10,000 dilution
[7] = peptide modifications: H3K37me1, binder concentration: 1:2,000 dilution
[8] = peptide modifications: H3K37me1, binder concentration: 1:10,000 dilution
[9] = peptide modifications: H3T32ph H3K36me1, binder concentration: 1:2,000 dilution
[10] = peptide modifications: H3T32ph H3K36me1, binder concentration: 1:10,000 dilution
[11] = peptide modifications: H3K37me3, binder concentration: 1:2,000 dilution
[12] = peptide modifications: H3K37me3, binder concentration: 1:10,000 dilution
[13] = peptide modifications: H3K37me2, binder concentration: 1:2,000 dilution
[14] = peptide modifications: H3K37me2, binder concentration: 1:10,000 dilution

PATGGVKKPHRYR [H3 30-42 P A T G G V Kme3 Kme2 P H R Y R]
peptide microarray binding signal ([1]; peptide modifications: H3K36me3 H3K37me2, binder concentration: 50 nM): 0.002539 ± 1.1e-05 | peptide microarray binding signal ([1]; peptide modifications: H3K36me3 H3K37me2, binder concentration: 500 nM): 0.00462 ± 0.00097 | peptide microarray binding signal ([2]; peptide modifications: H3K36me3 H3K37me2, binder concentration: 10 nM): 0.00471 ± 0.0004 | peptide microarray binding signal ([2]; peptide modifications: H3K36me3 H3K37me2, binder concentration: 100 nM): 0.00347 ± 0.00061 | peptide microarray binding signal [3, 5]: 0.00132 ± 0.00026 | peptide microarray binding signal [3, 6]: 0.00805 ± 0.0039 | peptide microarray binding signal [4, 5]: 0.00571 ± 0.0035 | peptide microarray binding signal [4, 6]: 0.00363 ± 0.00092

PATGGVKKPHRYR [H3 30-42 P A T G G V K Kme P H R Y R]
peptide microarray binding signal ([1]; peptide modifications: H3K37me1, binder concentration: 50 nM): 0.0106 ± 0.00056 | peptide microarray binding signal ([1]; peptide modifications: H3K37me1, binder concentration: 500 nM): 0.0245 ± 0.0059 | peptide microarray binding signal ([2]; peptide modifications: H3K37me1, binder concentration: 10 nM): 0.0491 ± 0.0011 | peptide microarray binding signal ([2]; peptide modifications: H3K37me1, binder concentration: 100 nM): 0.0698 ± 0.0049 | peptide microarray binding signal [3, 7]: 0.0068 ± 0.00068 | peptide microarray binding signal [3, 8]: 0.00765 ± 0.00036 | peptide microarray binding signal [4, 7]: 0.00234 ± 4.8e-05 | peptide microarray binding signal [4, 8]: 0.00225 ± 5.4e-05

PATGGVKKPHRYR [H3 30-42 P A Tph G G V Kme K P H R Y R]
peptide microarray binding signal ([1]; peptide modifications: H3T32ph H3K36me1, binder concentration: 50 nM): 0.00552 ± 0.00021 | peptide microarray binding signal ([1]; peptide modifications: H3T32ph H3K36me1, binder concentration: 500 nM): 0.00914 ± 0.00072 | peptide microarray binding signal ([2]; peptide modifications: H3T32ph H3K36me1, binder concentration: 10 nM): 0.00871 ± 0.00013 | peptide microarray binding signal ([2]; peptide modifications: H3T32ph H3K36me1, binder concentration: 100 nM): 0.0167 ± 0.0011 | peptide microarray binding signal [3, 9]: 0.00193 ± 0.00024 | peptide microarray binding signal [3, 10]: 0.00257 ± 0.00014 | peptide microarray binding signal [4, 9]: 0.00118 ± 0.00016 | peptide microarray binding signal [4, 10]: 0.00144 ± 0.00011

PATGGVKKPHRYR [H3 30-42 P A T G G V K Kme3 P H R Y R]
peptide microarray binding signal ([1]; peptide modifications: H3K37me3, binder concentration: 50 nM): 0.00621 ± 0.00029 | peptide microarray binding signal ([1]; peptide modifications: H3K37me3, binder concentration: 500 nM): 0.00781 ± 0.00023 | peptide microarray binding signal ([2]; peptide modifications: H3K37me3, binder concentration: 10 nM): 0.00949 ± 0.00038 | peptide microarray binding signal ([2]; peptide modifications: H3K37me3, binder concentration: 100 nM): 0.0356 ± 0.036 | peptide microarray binding signal [3, 11]: 0.00183 ± 9e-05 | peptide microarray binding signal [3, 12]: 0.00234 ± 4.2e-05 | peptide microarray binding signal [4, 11]: 0.00216 ± 0.00026 | peptide microarray binding signal [4, 12]: 0.00185 ± 5.2e-05

PATGGVKKPHRYR [H3 30-42 P A T G G V K Kme2 P H R Y R]
peptide microarray binding signal ([1]; peptide modifications: H3K37me2, binder concentration: 50 nM): 0.0036 ± 0.00019 | peptide microarray binding signal ([1]; peptide modifications: H3K37me2, binder concentration: 500 nM): 0.00771 ± 0.00019 | peptide microarray binding signal ([2]; peptide modifications: H3K37me2, binder concentration: 10 nM): 0.0121 ± 0.00097 | peptide microarray binding signal ([2]; peptide modifications: H3K37me2, binder concentration: 100 nM): 0.0202 ± 0.002 | peptide microarray binding signal [3, 13]: 0.00302 ± 0.00039 | peptide microarray binding signal [3, 14]: 0.00297 ± 0.00012 | peptide microarray binding signal [4, 13]: 0.00163 ± 0.00014 | peptide microarray binding signal [4, 14]: 0.001441 ± 1.4e-05
